The list is not random: actives were taken first. Their share in the collection is about 10%.
HP1b chromo inh: blocks HP1-beta chromodomain binding to methylated histone tails; P83916; AlphaScreen HP1-beta / biotin-H3K9me3 peptide binding; Potency, µM (doses to about 114 µM), for the others: at the top dose activity change, negative = inhibition, usual class: inhibitors; 0.56% of 390,000 active; note: nearly all actives have a fitted effect of over 70% in size
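AlphaScreen: HP1-beta (50 nM) preformed 30 min with biotin-H3(1-18)K9me3 peptide (50 nM) in PBS pH 7.4, 0.01% Tween-20. Compound added for 30 min at RT, then streptavidin donor/nickel chelate acceptor beads (10 ug/mL) for 30 min.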
GLS inh: glutaminase GLS (human) inhibition; O94925; GLS enzymatic activity, qHTS titration; Potency, µM (titrated, usually from 45.5 µM), for inactives: at the highest dose activity change, negative = inhibition, usual class: inhibitors; 0.21% of 410,000 active; AID 624170; note: % is set by controls: 0 for no effect and ±100 for the full control effect
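Compounds were pin-transferred onto hKGA, after which L-glutamine (1 mM solution) and a detection mix of glutamate oxidase, HRP and Amplex Red were added. Initial and 30 min RT fluorescence reads were collected.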
BAZ2B inh: inhibitors of human BAZ2B bromodomain. Q9UIF8. AlphaScreen BAZ2B-H3K14Ac peptide displacement. Potency, µM (top dose mostly 114 µM), inactives show at the top dose activity change, negative = inhibition, usual class: inhibitors. 4.4% of 360,000 active. AID 504333; note: % is set by controls: 0 for no effect and ±100 for the full control effect; nearly all actives have a fitted effect of over 60% in size
Target sequence (Q9UIF8 whole entry, looked up): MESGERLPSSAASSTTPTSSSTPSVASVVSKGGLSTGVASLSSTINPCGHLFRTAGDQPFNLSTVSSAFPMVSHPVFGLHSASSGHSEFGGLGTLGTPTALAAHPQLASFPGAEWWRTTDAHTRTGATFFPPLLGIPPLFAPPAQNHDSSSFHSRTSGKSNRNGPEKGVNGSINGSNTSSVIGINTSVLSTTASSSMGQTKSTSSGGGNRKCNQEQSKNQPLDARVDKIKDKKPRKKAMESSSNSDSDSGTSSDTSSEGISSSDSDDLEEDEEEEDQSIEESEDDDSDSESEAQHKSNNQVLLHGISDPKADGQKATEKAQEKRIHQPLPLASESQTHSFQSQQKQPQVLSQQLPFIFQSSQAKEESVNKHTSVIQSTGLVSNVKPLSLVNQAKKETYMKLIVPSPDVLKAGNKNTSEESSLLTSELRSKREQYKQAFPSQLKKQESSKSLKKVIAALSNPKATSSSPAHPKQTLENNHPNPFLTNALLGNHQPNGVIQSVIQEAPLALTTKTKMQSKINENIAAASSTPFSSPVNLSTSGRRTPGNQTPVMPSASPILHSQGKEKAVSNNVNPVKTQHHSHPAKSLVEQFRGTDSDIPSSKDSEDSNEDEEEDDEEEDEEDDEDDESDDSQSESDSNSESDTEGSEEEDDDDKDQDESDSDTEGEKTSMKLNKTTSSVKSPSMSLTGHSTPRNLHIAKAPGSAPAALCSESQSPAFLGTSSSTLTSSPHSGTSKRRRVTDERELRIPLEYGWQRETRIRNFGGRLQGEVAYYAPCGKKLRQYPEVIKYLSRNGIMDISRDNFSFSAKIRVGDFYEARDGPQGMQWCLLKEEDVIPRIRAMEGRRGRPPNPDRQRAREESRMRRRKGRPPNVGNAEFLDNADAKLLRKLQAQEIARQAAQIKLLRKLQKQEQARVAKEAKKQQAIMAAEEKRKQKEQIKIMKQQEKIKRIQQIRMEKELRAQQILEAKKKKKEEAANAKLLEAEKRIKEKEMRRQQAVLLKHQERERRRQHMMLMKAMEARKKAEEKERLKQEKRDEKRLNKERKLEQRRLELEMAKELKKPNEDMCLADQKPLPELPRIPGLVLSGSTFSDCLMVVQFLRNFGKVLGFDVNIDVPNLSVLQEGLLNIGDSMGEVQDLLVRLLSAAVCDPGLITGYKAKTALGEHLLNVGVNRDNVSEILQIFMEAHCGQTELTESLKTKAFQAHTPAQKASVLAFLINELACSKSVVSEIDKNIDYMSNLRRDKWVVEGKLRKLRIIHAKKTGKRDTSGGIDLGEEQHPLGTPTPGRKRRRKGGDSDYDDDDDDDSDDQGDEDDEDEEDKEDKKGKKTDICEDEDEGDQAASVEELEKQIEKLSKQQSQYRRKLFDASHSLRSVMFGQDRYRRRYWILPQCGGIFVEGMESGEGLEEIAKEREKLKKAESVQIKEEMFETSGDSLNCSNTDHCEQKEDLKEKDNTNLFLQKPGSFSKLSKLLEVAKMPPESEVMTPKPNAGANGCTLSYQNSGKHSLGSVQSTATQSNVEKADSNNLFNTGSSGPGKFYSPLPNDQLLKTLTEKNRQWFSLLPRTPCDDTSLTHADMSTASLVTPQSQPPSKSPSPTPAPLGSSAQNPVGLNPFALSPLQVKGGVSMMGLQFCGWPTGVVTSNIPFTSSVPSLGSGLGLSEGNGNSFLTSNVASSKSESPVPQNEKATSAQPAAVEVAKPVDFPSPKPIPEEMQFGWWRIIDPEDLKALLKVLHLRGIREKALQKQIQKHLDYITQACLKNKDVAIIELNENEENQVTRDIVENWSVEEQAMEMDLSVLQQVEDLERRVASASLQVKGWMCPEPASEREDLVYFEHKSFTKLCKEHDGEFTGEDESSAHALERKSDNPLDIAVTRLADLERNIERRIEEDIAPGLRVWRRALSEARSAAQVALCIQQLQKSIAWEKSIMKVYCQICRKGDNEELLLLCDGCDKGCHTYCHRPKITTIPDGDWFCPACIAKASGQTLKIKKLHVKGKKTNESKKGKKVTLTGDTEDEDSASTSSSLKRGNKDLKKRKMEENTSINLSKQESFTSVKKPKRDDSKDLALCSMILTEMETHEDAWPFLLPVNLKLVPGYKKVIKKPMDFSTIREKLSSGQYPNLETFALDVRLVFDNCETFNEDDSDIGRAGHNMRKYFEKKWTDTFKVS
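AlphaScreen luminescence quantifies BAZ2B engagement of H3K14Ac peptide; the protein and biotinylated peptide are both at 50 nM final, buffer PBS pH 7.4 with 0.01% Tween-20, all steps at room temperature.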
G9a inh: blocks human histone lysine methyltransferase G9a | 8.8% of 350,000 active | G9a H3K9 monomethylation, AlphaScreen, 2 h | Potency, µM (highest dose often 102 µM), inactives show at the highest dose activity, negative = inhibition, actives largely listed as inhibitors | Q96KQ7; note: % is set by controls: 0 for no effect and ±100 for the full control effect; nearly all actives have a fitted effect of over 75% in size
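Chemiluminescent proximity detection of H3K9 monomethylation, read after 10 min bead incubation in the dark. Reaction: 20 nM G9a, 500 nM biotin-H3K9 peptide, 20 uM SAM cofactor, 2 h, room temperature, following 15 min enzyme-compound preincubation.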
JMJD2A Tudor: blocks the human JMJD2A Tudor domain; O75164; AlphaScreen JMJD2A-Tudor / H3K4me3 peptide binding; Potency, µM (series often up to 114 µM), for inactives: at the top dose activity change, negative = inhibition, most hits filed as inhibitors; 4.4% of 390,000 active; note: % is set by controls: 0 for no effect and ±100 for the full control effect; nearly all actives have a fitted effect of over 50% in size
* = called active by the depositor; ? = inconclusive; . = no result given; [ ] = remark or other dose. Calls come from the whole dose curve; as a rule, active = well fitted curve in the direction sought with a large enough effect; inconclusive = small, poorly fitted or top-dose-only effect, or another doubt; inactive = no such curve, though single readings can be large; an effect the other way counts as inactive or inconclusive. Potency is the fitted concentration of half-maximal effect.

SMILES	HP1b chromo inh	GLS inh	BAZ2B inh	G9a inh	JMJD2A Tudor
Cc1cccc(OCC(=O)Nc2ccc3oc(=O)ccc3c2)c1C	30.2%	-15.8%	-11.5%	50.1µM*	-1.4%
COc1cccc(N=CC=C2OC(C)(C)C(C)(C)O2)c1	38.0%	5.2%	0.9%	35.5µM*	-20.3%
Cc1ccc2c(Cl)c(Cc3ccccc3)c(=S)[nH]c2n1	?	-3.7%	.	.	31.6µM*
COc1cc(N=Nc2c(C)n(C)n(-c3ccccc3)c2=O)ccc1N	11.2%	?	-24.6%	50.1µM*	-10.0%
COC(=O)C1=C2SCC(=O)N2C(N)=C(C#N)C1	23.0%	-28.2%	-21.0%	?	-23.1%
O=C(Nc1nnc(C2=COCCO2)o1)c1cccc(C(F)(F)F)c1	51.4%	-5.8%	?	-1.0%	-4.1%
CCOC(=O)N1CCC(NCCNC(=O)c2ccc(Cl)cc2)CC1	-38.4%	-8.4%	?	6.31µM*	2.82µM*
CC(C)c1ccc2nc(SCC(=O)NCC3CCCO3)c(C#N)cc2c1 (centres undefined)	22.2%	-8.4%	9.3%	12.0%	5.7%
C/C=C(/CC[C@@H](C)[C@H]1CCC2C3=CC[C@H]4[C@H](C)[C@@H](O)CC[C@]4(C)C3CC[C@@]21C)C(C)C (some centres undefined)	.	-15.4%	.	-15.7%[59 µM]	.
COc1ccc(C2=NN(C(=O)c3ccccc3)C(c3ccc(OC)c(OC)c3)C2)c(O)c1 (centres undefined)	-7.3%	?	-25.6%	70.8µM*	-32.8%
CC(C)c1ccccc1NC(=O)CN(c1ccccc1)S(=O)(=O)N(C)C	37.6%	-1.8%	4.4%	-0.9%[59 µM]	4.1%
C=CCn1c(-c2ccncc2)n[nH]c1=S	36.2%	1.6%	?	.	15.8µM*
O=C(CCCN=C1NS(=O)(=O)c2ccccc21)OCc1ccc(F)cc1	21.0%	7.3%	17.8%	2.3%	1.4%
O=C1c2ccccc2C(=O)c2c1ccc1c(=O)n(C3CCCCC3)[nH]c21	-10.9%	-19.3%	50.1µM*	7.94µM*	25.1µM*
Cc1ccccc1OC(=O)n1c(=S)oc2cc(Cl)ccc21	-2.6%	10.9%	11.6%	1.12µM*	35.5µM*
CCCCN(CC)C(=O)C1CCCN(c2ncnc3c2nc2n3CCCCC2)C1 (centres undefined)	9.6%	-2.6%	2.1%	4.7%[59 µM]	-12.9%
CC(C)CN(C(=O)COC(=O)c1ccc2c(c1)OCO2)c1c(N)n(Cc2ccccc2)c(=O)[nH]c1=O	8.3%	6.1%	-3.3%	5.2%[0.501 µM]	-6.2%
COc1ccc(-c2nc3cnc(N4CCN(C)CC4)nc3n(-c3ccc(OC)cc3)c2=O)cc1	.	.	.	3.1%[0.501 µM]	.
Cc1nn(-c2ccccc2)c(C)c1C(=O)OCC(=O)Nc1ccc2c(c1)OCO2	-2.2%	3.4%	-7.1%	79.4µM*	?
CCCCN(C1CCS(=O)(=O)C1)S(=O)(=O)c1cc(C)ccc1C (centres undefined)	12.0%	-10.6%	5.3%	4.8%[0.501 µM]	-6.9%
CCCN[C@@H](C)C(=O)Nc1c(C)csc1C(=O)OC	.	-5.4%[20 µM]	.	10.6%[21.5 µM]	.
O=C(O)C1C(c2ccccc2)c2ccccc2C(O)C1CO (centres undefined)	36.7%	-5.9%	.	.	0.0%
COc1ccc(NC(=O)C(NC(C)=O)C(=O)NCc2ccccc2)cc1 (centres undefined)	19.7%	-2.9%	10.7%	-27.4%[59 µM]	8.6%
Cn1c(=O)c(C(=O)COC(=O)c2cc(C(F)(F)F)nc3ccccc23)c(N)n(Cc2ccccc2)c1=O	.	.	-25.9%	?	.
COc1ccc(C2CC(C)(c3ccc(OC)cc3)Nc3ccccc3N2)cc1 (centres undefined)	?	?	22.4µM*	.	?
SMILES	HP1b chromo inh	GLS inh	BAZ2B inh	G9a inh	JMJD2A Tudor
CC(C)Oc1ccc(CNC(=O)c2ccc(NC(=O)N3CCSc4ncccc43)cc2)cc1	24.0%	-6.9%	-12.5%	-37.7%[59 µM]	-21.4%
COC(=O)c1ccc(Cl)cc1NC(=O)N1CC=C(c2c[nH]c3ccccc23)CC1	1.8%	-27.7%	?	-38.6%[59 µM]	-30.3%
O=C(Nc1ccccc1)N1CCN(c2cccc(C(F)(F)F)c2)CC1	27.1%	0.0%	12.7%	9.9%	-20.4%
Cc1cn([C@H]2C[C@H](O)[C@@H](CCC(=O)NCCc3cccs3)O2)c(=O)[nH]c1=O	.	-2.8%	.	.	.
O=C1CC(Sc2nnnn2C2CCCCC2)C(=O)N1c1ccccc1 (centres undefined)	1.3%	14.0%	-3.5%	10µM*	-16.9%
CCOC(=O)Cc1cc(=O)n2[nH]c(C)cc2n1	11.2%	13.8%	?	-23.9%[59 µM]	15.8µM*
Cc1ccccc1NC(=O)CCCN1C(=O)C2CC=CCC2C1=O (centres undefined)	24.9%	2.2%	1.4%	52.4%	-16.3%
O=C(O)c1ccc(-c2sc(Nc3ccccc3)n[n+]2-c2ccccc2)cc1	-7.6%	4.7%	?	.	44.7µM*
CCOc1cc(Br)c(C2C(C(=O)OC)=C(C)NC3=C2C(=O)c2ccccc23)cc1OCC (centres undefined)	-25.5%	3.0%	31.6µM*	17.8µM*	-29.8%
CC1CCC(C(C)C)C(OC(=O)Cn2c(-c3ccc(F)cc3)[n+](C)c3ccccc32)C1 (centres undefined)	7.4%	11.1%	10.0%	25.1µM*	-17.8%
CCSC1=C(C#N)C(c2cccc(OC)c2)CC(=O)N1 (centres undefined)	19.8%	2.3%	-1.2%	?	-18.2%
COC(=O)NNC(=S)Nc1cc(OC)ccc1OC	-8.7%	3.8%	?	44.7µM*	?
Cc1csc(=O)n1CC(=O)OCC(=O)NC(C)c1ccc(F)cc1 (centres undefined)	17.0%	1.6%	8.6%	8.0%[12.7 µM]	0.3%
Cc1nc(NC(=S)NC(=O)c2ccco2)sc1C(=O)N(C)C	28.3%	3.5%	-1.0%	39.8µM*	-12.0%
O=C(O)c1ccc(C2Nc3ccccc3-c3nnc(SCc4ccc(Cl)cc4)nc3O2)cc1 (centres undefined)	7.2%	0.8%	50.1µM*	-27.4%[59 µM]	?
COc1ccc(-c2cc(C(=O)Nc3ccc(S(=O)(=O)Nc4onc(C)c4C)cc3)c3ccccc3n2)cc1	-12.3%[57 µM]	13.7%	?	50.1µM*	?
COc1ccccc1CNC(=O)COC(=O)c1ccccc1SCC(=O)N1CCCC1	2.8%	3.1%	2.6%	?	-8.3%
CCc1ccc(C(=O)NNc2ccccc2F)cc1	40.1%	15.0%	-18.1%	.	-10.8%
CC(=O)Nc1ccn(C2CC3OCC(NC(=O)C(Cc4ccccc4)NC(=O)OC(C)(C)C)C3O2)c(=O)n1 (centres undefined)	41.2%	.	.	.	-20.7%
O=C(NCc1n[nH]c(=S)n1-c1ccc(F)cc1)c1ccc(S(=O)(=O)N2CCOCC2)cc1	13.4%	13.8%	-1.5%	14.1µM*	12.6µM*

Assay outcomes: PubChem, National Center for Advancing Translational Sciences (NCATS)
